Laboratory results published in PubChem BioAssay.

Tested on: Chordin-like protein 2 (CHRDL2)
Experiment: compounds binding chordin-like 2 – biochemical, small-molecule microarray, 635 nm fluorescence, primary screen (AID 1126);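 note: printed compound slides probed with Chrdl2 protein at 4 µg/mL for 1 h at 4 C; score merges 667 nm emission intensity with signal to noise over three replicate slides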
Settings: fluorescence 635 nm, higher = more signal

| SMILES | composite z-score |
| --- | --- |
| C=C(COC)/C(=C/C[C@H](OC(C)=O)c1ccc(CO)o1)c1cc(C(=O)OC)ccc1OC | 0.0151 |
| O=C(NCCN1CCOCC1)C1N=C(c2ccc(OCCCO)cc2)N(c2ccccc2)O1 (stereo not given) | 1.41 |
| COCCOC(=O)N1C(=O)[C@@]2(c3cc(C#CCCO)ccc31)[C@H](C(=O)N1CCCCCCC1)[C@H]1C(=O)O[C@H](c3ccccc3)[C@H](c3ccccc3)N1[C@@H]2c1ccc(OCCO)cc1 | 1.26 |
| COc1cc(Br)cc(C(O)C2C=CC3C(=O)N(C)C(=O)C3N2N2CCCCC2)c1OC (stereo not given) | -1.39 |
| C=C(C)[C@@H]1CC=C(C(O)C2C=CC3C(=O)N(C)C(=O)C3N2Nc2ccccc2)CC1 (stereo not given in full) | 1.38 |
| O=C(N1CCCCC1)[C@]1(Cc2ccccc2)N=C(c2ccc(OCCCO)cc2)O[C@@H]1c1ccccc1 | -0.862 |
| CC(C)c1ccc(NN2C(C(O)c3ccc(B(O)O)cc3)C=CC3C(=O)N(c4ccccc4)C(=O)C32)cc1 (stereo not given) | -1.06 |
| C=CCNC(=O)[C@@H]1[C@H]2C(=O)O[C@H](c3ccccc3)[C@H](c3ccccc3)N2[C@H](c2ccccc2OCCO)[C@@]12C(=O)N(C(=O)OCCOC)c1ccccc12 | 0.66 |
| CC(C)C(O)C1C=CC2C(=O)N(c3ccccc3)C(=O)C2N1Nc1ccc([N+](=O)[O-])cc1 (stereo not given) | -0.565 |
| COC(=O)[C@@]1(Cc2ccc(OC)cc2)[C@@H]2C(=CC(=O)[C@H]2CC(=O)C(=O)N2CCCC2)CN1C(=O)c1ccccc1 | -0.694 |
| COC(=O)[C@@]1(Cc2ccc(OC)cc2)[C@H]2c3cc(C(=O)N(C)C)n(Cc4ccc(S(C)(=O)=O)cc4)c3C[C@H]2CN1C(=O)c1ccccc1 | -0.948 |
| COCCOC(=O)N1C(=O)[C@@]2(c3cc(C#CC4(O)CCCCCC4)ccc31)[C@H](c1ccc(OCCO)cc1)N1[C@H](c3ccccc3)[C@H](c3ccccc3)OC(=O)[C@H]1[C@@H]2C(=O)N1CCN(c2ncccn2)CC1 | 0.34 |
| COc1ccc(C#Cc2ccc3c(c2)[C@]2(C(=O)N3)[C@H](C(=O)Nc3nc4ccccc4s3)[C@H]3C(=O)O[C@H](c4ccccc4)[C@H](c4ccccc4)N3[C@@H]2c2ccc(O)cc2)cc1 | 0.172 |
| OCCCC1=CC(c2cccs2)N(Cc2cc3c(cc2Br)OCO3)CC1 (stereo not given) | -0.0561 |
| CCN(CC)c1ccc(N2CC=CC34O[C@@H]5C=CCCOC(=O)C5[C@H]3C(=O)N(CCCCCCO)[C@@H]4C2=O)cc1 (stereo not given in full) | -0.489 |
| CCCCCN1CC=CC23O[C@@H]4/C=C\CCC(C)OC(=O)C4[C@H]2C(=O)N(C(C)CO)[C@@H]3C1=O (stereo not given in full) | -0.388 |
| CC(C)OC(=O)C=C1C[C@@H](c2ccccn2)O[C@@H](c2ccccn2)O1 | 1.49 |
| C=CCOC(=O)[C@H]1[C@@H]2C(=O)O[C@@H](c3ccccc3)[C@@H](c3ccccc3)N2[C@@H](c2ccc(OCCOC(=O)[C@@H]3C[C@@H]4C(=O)N[C@@H](CCCCNC(C)=O)C(=O)N4[C@@H]3c3ccc(O)cc3)cc2)[C@]12C(=O)Nc1ccccc12 | 1 |

| SMILES | composite z-score |
| --- | --- |
| Cc1nc2cc(Br)ccc2c(=O)o1 | 0.126 |
| C=CCOC(=O)[C@H]1[C@@H]2C(=O)O[C@@H](c3ccccc3)[C@@H](c3ccccc3)N2[C@@H](c2ccc(OCCOC(=O)[C@H]3C[C@H]4C(=O)N[C@@H](CCCCNC(C)=O)C(=O)N4[C@H]3c3ccc(O)cc3)cc2)[C@]12C(=O)Nc1ccc(I)cc12 | 1.25 |
| C=C[C@@H](COC(=O)OC(C)(C)C)N(Cc1ccc(OC)cc1)S(=O)(=O)c1ccc(Br)cc1 | 0.708 |
| COc1ccc([Si](C)(C)[C@H]2[C@H](CCO)O[C@@]3(C(=O)N(Cc4ccc(N(C=O)c5ccccc5)cc4)c4ccccc43)[C@@H]2C)cc1 | -0.957 |
| COCCOC(=O)N1C(=O)[C@@]2(c3cc(C#Cc4ccc(OC)cc4)ccc31)[C@H](c1ccc(OCCO)cc1)N1[C@H](c3ccccc3)[C@H](c3ccccc3)OC(=O)[C@H]1[C@@H]2C(=O)N1CCN(c2ncccn2)CC1 | 0.575 |
| COc1ccc(C#Cc2ccc3c(c2)[C@]2(C(=O)N3)[C@H](c3ccccc3OCCO)N3[C@H](c4ccccc4)[C@H](c4ccccc4)OC(=O)[C@H]3[C@@H]2C(=O)Nc2nc3ccccc3s2)cc1 | 0.886 |
| CCCC[C@@H]1C[C@H]1[C@@H](NC(=O)C(C)(C)C)c1ccc(C(F)(F)F)cc1 | -2.05 |
| COC(=O)C(CC#Cc1ccc2c(c1)[C@]1(C(=O)N2)[C@H](c2ccc(OCCO)cc2)N2[C@H](c3ccccc3)[C@H](c3ccccc3)OC(=O)[C@H]2[C@@H]1C(=O)Nc1nc2ccccc2s1)C(=O)OC | 0.326 |
| COc1ccc(CCNC(=O)[C@@]2(Sc3ccc(C)cc3)CC(=O)N(C(C)C)[C@@H]2c2ccc(CO)cc2I)cc1 | -0.578 |
| COC(=O)[C@@]1(Cc2ccc(F)cc2)[C@H]2c3cc(C(=O)N4CCCC4)n(Cc4ccc(S(C)(=O)=O)cc4)c3C[C@H]2CN1C(=O)c1ccccc1 | -0.26 |
| O=C1c2ccccc2[C@](Cc2ccccc2I)(C(=O)NCCN2CCOCC2)[C@H](c2ccc(CO)cc2)N1C1CCCCC1 | 0.67 |
| COC(=O)[C@@]1(CCS(=O)(=O)c2ccccc2)N=C(c2ccc(OCCCO)cc2)O[C@H]1c1ccccc1CN=[N+]=[N-] | -0.149 |
| COCCOC(=O)N1C(=O)[C@@]2(c3cc(C#CCNC(N)=O)ccc31)[C@H](C(=O)Nc1nc3ccccc3s1)[C@H]1C(=O)O[C@H](c3ccccc3)[C@H](c3ccccc3)N1[C@@H]2c1ccc(OCCO)cc1 | 1.34 |
| CC(C)NC(=O)[C@@H]1c2ccccc2C(=O)N(C2Cc3ccccc3C2)[C@H]1c1ccc(CO)cc1 | -0.321 |
| CC(C)=CCCC(C)=CC(O)C1C=CC2C(=O)N(C)C(=O)C2N1Nc1ccccc1 (stereo not given) | 1.28 |
| [N-]=[N+]=NCc1ccccc1C[C@]1(C(=O)N2CCCCC2)N=C(c2ccc(OCCCO)cc2)O[C@H]1c1ccccc1N=[N+]=[N-] | -0.518 |
| CCOC(=O)C[C@H]1[C@H](OC(=O)c2ccc(C(=O)c3ccccc3)cc2)[C@@H](NC(=O)CC(C)C)c2cc(OCCCO)ccc2N1C(=O)c1ccc2ccccc2n1 | 0.448 |
